In PubChem BioAssay AID1159580 (chemical genetic matrix, 2015):
Where “and” joins values, the source holds several entries; their conditions need not be identical. Equal entries are not always repeated. The whole screen tested about 5,500 compounds, of which about 2,000 (36%) were called active. Another 18% or so got no clear call; they are omitted. Rule as the data show it: active = normalized growth mostly below about 0.91 (no sharp cut-off); inconclusive = no clear call, values can overlap the other calls; inactive = mostly above about 0.92. Some of the results follow. Where a SMILES comes first, the peptide text is derived from it. Side-chain parts run from the residue outwards. [ ]: non-standard residue; d: D form. The star is where a group is joined. X1 = CCC(C)C(N)C1=NC(C(=O)*)CS1; Orn = NCCC[CH](N)C(=O)O

Assay: chemical genetic growth profiling, strain panel (AID 1159580);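 also: tested at 20 µM; growth read once vehicle control cultures reached saturation at 30 °C; 1 = growth at the plate median or of vehicle wells; lower values mean less growth of the strain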
Settings: S. cerevisiae deletion strains, growth OD

Measured: normalized growth

CCC(C)C(N)C1=NC(C(=O)NC(CC(C)C)C(=O)NC(CCC(=O)O)C(=O)NC(C(=O)NCCCCC2NC(=O)C(CC(N)=O)NC(=O)C(CC(=O)O)NC(=O)C(Cc3cnc[nH]3)NC(=O)C(Cc3ccccc3)NC(=O)C(C(C)CC)NC(=O)C(CCCN)NC2=O)C(C)CC)CS1 (stereo not drawn) (cyclo(DNK([Ile-Glu-Leu-X1])[Orn]IFH); configuration not given here)
inactive: locus YAL013W, strain DEP1, stronger effect = lower value 1.01 | locus YAL021C, strain ccr4, stronger effect = lower value 0.992 | locus YAL026C, strain drs2, stronger effect = lower value 0.929 | locus YAL030W, strain snc1, stronger effect = lower value 0.997 | locus YBL061C, strain skt5, stronger effect = lower value 1 | locus YBR009C, strain hhf1, stronger effect = lower value 0.952 | locus YBR021W, strain FUR4, stronger effect = lower value 1.01 | locus YBR023C, strain chs3, stronger effect = lower value 1.02 | locus YBR171W, strain sec66, stronger effect = lower value 1 | locus YBR229C, strain ROT2, stronger effect = lower value 0.991 | locus YBR231C, strain swc5, stronger effect = lower value 0.999 | locus YBR279W, strain paf1, stronger effect = lower value 1.01 | locus YCL011C, strain gbp2, stronger effect = lower value 0.968 | locus YCL016C, strain dcc1, stronger effect = lower value 0.981 | locus YCL029C, strain bik1, stronger effect = lower value 1.01 | locus YCL061C, strain MRC1, stronger effect = lower value 0.993 | locus YCL069W, strain vba3, stronger effect = lower value 1 | locus YCR088W, strain abp1, stronger effect = lower value 1.01 | locus YDL005C, strain med2, stronger effect = lower value 0.999 | locus YDL035C, strain GPR1, stronger effect = lower value 0.998 | locus YDL040C, strain nat1, stronger effect = lower value 1.01 | locus YDL074C, strain BRE1, stronger effect = lower value 1.04 | locus YDL101C, strain DUN1, stronger effect = lower value 1 | locus YDL185W, strain tfp1, stronger effect = lower value 1.04 | locus YDL192W, strain arf1, stronger effect = lower value 1 | locus YDR001C, strain nth1, stronger effect = lower value 0.987 | locus YDR069C, strain doa4, stronger effect = lower value 1.02 | locus YDR101C, strain arx1, stronger effect = lower value 1.02 | locus YDR137W, strain rgp1, stronger effect = lower value 0.992 | locus YDR150W, strain NUM1, stronger effect = lower value 1 | locus YDR159W, strain sac3, stronger effect = lower value 0.996 | locus YDR162C, strain NBP2, stronger effect = lower value 0.976 | locus YDR195W, strain ref2 0.976 | locus YDR297W, strain sur2, stronger effect = lower value 1.01 | locus YDR318W, strain mcm21, stronger effect = lower value 0.989 | locus YDR334W, strain swr1, stronger effect = lower value 1.01 | locus YDR335W, strain msn5, stronger effect = lower value 1.01 | locus YDR388W, stronger effect = lower value 1.01 | locus YDR392W, strain spt3, stronger effect = lower value 0.94 | locus YDR502C, strain sam2, stronger effect = lower value 1.01 | locus YEL003W, strain gim4, stronger effect = lower value 1.01 | locus YEL037C, strain rad23, stronger effect = lower value 1.01 | locus YEL061C, strain CIN8 (second series), stronger effect = lower value 1.01 | locus YEL061C, strain CIN8, stronger effect = lower value 0.998 | locus YER015W, strain faa2, stronger effect = lower value 1.01 | locus YER016W, strain bim1, stronger effect = lower value 1 | locus YER110C, stronger effect = lower value 1 | locus YER111C, strain swi4, stronger effect = lower value 1.01 | locus YER155C, strain BEM2 (second series), stronger effect = lower value 1.01 | locus YER155C, strain BEM2, stronger effect = lower value 0.992 | locus YER167W, strain BCK2, stronger effect = lower value 1.01 | locus YFR010W, strain ubp6, stronger effect = lower value 1.03 | locus YGL078C, strain dbp3, stronger effect = lower value 1.01 | locus YGL086W, strain mad1, stronger effect = lower value 1.05 | locus YGL167C, strain pmr1, stronger effect = lower value 1.02 | locus YGL173C, strain kem1, stronger effect = lower value 1 | locus YGL227W, strain vid30, stronger effect = lower value 1 | locus YGL240W, strain doc1, stronger effect = lower value 1.03 | locus YGL248W, strain PDE1, stronger effect = lower value 1 | locus YGL253W, strain hxk2, stronger effect = lower value 0.993 | locus YGR135W, strain pre9, stronger effect = lower value 1.01 | locus YGR252W, strain gcn5, stronger effect = lower value 0.924 | locus YHR013C, strain ard1, stronger effect = lower value 0.991 | locus YHR027C, strain rpn1, stronger effect = lower value 1.01 | locus YHR030C, strain SLT2, stronger effect = lower value 1 and 1.02 | locus YHR079C, strain IRE1 (second series), stronger effect = lower value 1 | locus YHR079C, strain IRE1, stronger effect = lower value 1.05 | locus YHR094C, strain hxt1, stronger effect = lower value 0.993 | locus YHR129C, strain ARP1, stronger effect = lower value 0.994 | locus YHR142W, strain chs7, stronger effect = lower value 1.04 | locus YHR200W, strain rpn10, stronger effect = lower value 0.984 | locus YIL066C, strain RNR3, stronger effect = lower value 1 | locus YIL073C, strain SPO22, stronger effect = lower value 1.19 | locus YIL125W, strain kgd1, stronger effect = lower value 1.01 | locus YIR030C, strain dcg1, stronger effect = lower value 0.993 | locus YJL092W, strain hpr5, stronger effect = lower value 1 | locus YJL095W, strain BCK1 (second series), stronger effect = lower value 1.01 | locus YJL095W, strain BCK1, stronger effect = lower value 0.999 and 1.04 | locus YJL115W, strain asf1, stronger effect = lower value 0.989 | locus YJL129C, strain trk1, stronger effect = lower value 1.02 | locus YJL134W, strain LCB3, stronger effect = lower value 1 | locus YJL154C, strain vps35, stronger effect = lower value 1 | locus YJL164C, strain tpk1, stronger effect = lower value 0.972 | locus YJL166W, strain qcr8, stronger effect = lower value 1.01 | locus YJL168C, strain set2, stronger effect = lower value 1.01 | locus YJL187C, strain SWE1 (second series), stronger effect = lower value 0.997 | locus YJL187C, strain SWE1, stronger effect = lower value 1 | locus YJR043C, strain POL32, stronger effect = lower value 0.996 | locus YJR066W, strain TOR1, stronger effect = lower value 0.969
